target: 6-phosphogluconate dehydrogenase, decarboxylating (Homo sapiens) (UniProt P52209); assay: inhibition of human phosphogluconate dehydrogenase – biochemical, recombinant enzyme, NADPH absorbance, primary screen (AID 1159550); conditions: recombinant 6PGD, NADPH absorbance 341 nm; at 10 µM; hits give high values
Sequence (P52209 whole entry, looked up): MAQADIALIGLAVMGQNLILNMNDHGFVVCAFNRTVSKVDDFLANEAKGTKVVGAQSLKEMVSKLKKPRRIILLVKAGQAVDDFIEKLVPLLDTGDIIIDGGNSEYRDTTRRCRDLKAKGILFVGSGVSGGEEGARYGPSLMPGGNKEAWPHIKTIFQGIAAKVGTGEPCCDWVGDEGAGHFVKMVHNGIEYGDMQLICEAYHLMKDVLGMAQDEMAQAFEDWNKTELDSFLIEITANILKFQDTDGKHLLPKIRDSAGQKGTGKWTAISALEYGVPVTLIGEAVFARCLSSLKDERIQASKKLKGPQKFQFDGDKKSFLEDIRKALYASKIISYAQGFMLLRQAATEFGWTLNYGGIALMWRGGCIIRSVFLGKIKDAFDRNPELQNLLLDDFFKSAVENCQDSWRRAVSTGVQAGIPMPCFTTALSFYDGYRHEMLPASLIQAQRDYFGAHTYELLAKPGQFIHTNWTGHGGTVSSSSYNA

inhibition, inactive:
CC(C)=CCC[C@](C)(O)C1CC=C(C)CC1 (some centres undefined) 1.33%
CC(=O)OC1C=C(C)C(COc2ccc3ccc(=O)oc3c2)C2(C)CCC(O)C(C)(C)C12 (centres undefined) 9.19%
CN1c2ccccc2C(=O)N2CCc3c([nH]c4ccc(O)cc34)[C@H]21 3.55%
NC1(C(=O)O)CCC1 2.05%
Cc1cc(=O)c2c(O)c(C)c(O)cc2o1 15%
CC[C@H](C(=O)[C@@H](C)[C@@H](O)[C@H](C)[C@@H]1O[C@@H]([C@@H](CC)C(=O)O)CC[C@@H]1C)[C@H]1O[C@]2(C=C[C@@H](O)[C@]3(CC[C@@](C)([C@H]4CC[C@](O)(CC)[C@H](C)O4)O3)O2)[C@H](C)C[C@@H]1C 2.61%
COc1ccc(-c2coc3cc(O)ccc3c2=O)c(OC)c1O 1.46%
C=C(C)C1Cc2c(ccc(C(=O)O)c2O)O1 (centres undefined) -0.806%
COC(=O)[C@]1(C)CC[C@]2(C)CC[C@]3(C)C4=CCc5c(cc(OC(C)=O)c(OC(C)=O)c5C)[C@]4(C)CC[C@@]3(C)[C@@H]2C1 10.1%
CC(=O)N[C@H]1[C@H]([C@H](O)[C@H](O)CO)O[C@](O)(C(=O)O)C[C@@H]1O -6.71%
CC(C)CCC[C@@H](C)[C@H]1CC[C@H]2[C@@H]3CC[C@H]4CCCC[C@]4(C)[C@H]3CC[C@]12C 11.6%
COc1cc(OC)c2oc(-c3ccc(OC)c(OC)c3)c(O)c(=O)c2c1 -1.17%
C[C@@H]1CC[C@@]2(OC1)O[C@H]1C[C@H]3[C@@H]4CC=C5C[C@@H](O)CC[C@]5(C)[C@H]4CC[C@]3(C)[C@H]1[C@@H]2C 10.6%
COC(=O)C(O)[C@H]1C(C)(C)[C@@H](OC(C)=O)[C@@H]2CC3=C4CC(=O)O[C@@H](c5ccoc5)[C@]4(C)CCC3[C@@]1(C)C2=O (some centres undefined) 12.8%
CC1=CCCC(C)=CCC(C)(C)C=CC1 -0.753%
CC(=O)O[C@H]1C[C@@H](OC(C)=O)C(C)(C)[C@@H]2C[C@@H](O)[C@@]3(C)[C@H](CC[C@]4(C)[C@@H](c5ccoc5)OC(=O)[C@H]5O[C@@]534)[C@@]12C 13.5%
CC(=O)O[C@@H]1CC2C(C)(C)C=CC(=O)[C@]2(C)C2CC[C@@]3(C)[C@H](c4ccoc4)OC(=O)C4OC43[C@@]21C (some centres undefined) -6.87%
C[C@H](CCC(=O)O)[C@H]1CC[C@H]2[C@@H]3C[C@H](O)[C@@H]4C[C@H](O)CC[C@]4(C)[C@H]3CC[C@]12C 2.54%
C=C(C)/C=C1/C=CC(=O)C(C)=C1 -4.6%
C[C@H]1O[C@H]1P(=O)(O)O 6.14%
O=C(Oc1cc(OC(=O)c2ccccc2)c2c(c1)O[C@H](c1ccc(OC(=O)c3ccccc3)c(OC(=O)c3ccccc3)c1)[C@@H](OC(=O)c1ccccc1)C2)c1ccccc1 -9.47%
COc1ccc2c(c1)[C@@]1(C)CC[C@@H](O)C[C@@H]1CC2 13.3%
N[C@@H](C=O)[C@@H](O)[C@H](O)[C@H](O)CO -0.658%
COc1cc(O)c2c(=O)c(-c3ccccc3)coc2c1 -1.53%
COc1ccc(-c2cc(=O)c3ccc(OC)cc3o2)cc1 -4.22%
CC1(C)C(=O)C=C[C@]2(C)C3CC[C@@]4(C)[C@H](c5ccoc5)OC(=O)[C@H]5O[C@]54[C@]3(C)C(=O)C[C@@H]12 (some centres undefined) 1.03%
CC(=O)O[C@@H]1CC2C(C)(C)C(=O)[C@@H]3O[C@@H]3[C@]2(C)C2CC[C@]3(C)C(=CC(=O)O[C@H]3c3ccoc3)[C@@]21C (some centres undefined) 0.52%
O=C(O[C@@H]1Cc2c(O)cc(O)cc2O[C@@H]1c1cc(O)c(O)c(O)c1-c1c([C@H]2Oc3cc(O)cc(O)c3C[C@H]2O)cc(O)c(O)c1O)c1cc(O)c(O)c(O)c1 1.5%
COc1ccc(-c2cc(=O)c3c(O)cc(O[C@H]4O[C@H](CO[C@@H]5O[C@@H](C)[C@H](O)[C@@H](O)[C@H]5O)[C@@H](O)[C@H](O)[C@H]4O)cc3o2)cc1 17.5%
CS(=O)(=O)CCCCN=C=S 1.33%
N[C@@H](Cc1cnc[nH]1)C(=O)Nc1ccc2ccccc2c1 -4.42%
O=C(O)[C@H]1CCCNC1 2.88%
COc1ccccc1/C=C/C(=O)O 11.5%
COc1ccc(C(C)C(=O)c2ccc(O)cc2O)cc1 (centres undefined) 10.6%
COc1cc(O)cc(/C=C/c2ccccc2)c1 10.9%
NCC1O[C@@H](O[C@H]2C(O)C(O[C@@H]3OC(CO)[C@H](O)[C@H](N)C3O)[C@@H](N)C[C@H]2N)C(O)[C@@H](O)[C@H]1O (some centres undefined) -2.65%
CC(C)CCCC(C)C1CCC2C3C(=O)C=C4C[C@@H](O)CCC4(C)C3CCC12C (some centres undefined) 12.2%
CCOC(=O)C1(O)Oc2cc(OC)cc(OC)c2C(=O)C1c1ccccc1 (centres undefined) -4.01%
COc1ccc2c(c1)O[C@@H]1c3ccc(OC)cc3OC[C@H]21 0.294%
